Screening data from PubChem BioAssay.
Compounds with a hit are over-represented: about 3.9% of the library has one in this group of screens.
GDH-TPI inh – GDH-TPI coupled enzyme inhibition counter-screen | 360,000 compounds, 1.2% hits | GDH-TPI coupled enzyme counterscreen, NADH absorbance | inhibition, % at 4.8 µM;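 further: 0% = DMSO wells and 100% = wells lacking the enzyme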
BH1578 lux ind – induces V. cholerae light production without autoinducers; V. cholerae BH1578 lux reporter, luminescence, 6 h; activation, % at 18.7 µM; 350,000 compounds, 0.16% hits; AID 588436; in the data active means activation mostly above about 9.7%, no sharp cut-off
Mtb FBA inh – inhibitors of M. tuberculosis fructose-bisphosphate aldolase. 360,000 compounds, 2.3% hits. AID 588726. P9WQA3. purified M. tuberculosis FBA, fluorescence read-out. inhibition, % at 1 µM; in the data active means inhibition above about 27%;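 further: 0% = vehicle and 100% = reference inhibitor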
Target sequence (P9WQA3 whole entry, looked up): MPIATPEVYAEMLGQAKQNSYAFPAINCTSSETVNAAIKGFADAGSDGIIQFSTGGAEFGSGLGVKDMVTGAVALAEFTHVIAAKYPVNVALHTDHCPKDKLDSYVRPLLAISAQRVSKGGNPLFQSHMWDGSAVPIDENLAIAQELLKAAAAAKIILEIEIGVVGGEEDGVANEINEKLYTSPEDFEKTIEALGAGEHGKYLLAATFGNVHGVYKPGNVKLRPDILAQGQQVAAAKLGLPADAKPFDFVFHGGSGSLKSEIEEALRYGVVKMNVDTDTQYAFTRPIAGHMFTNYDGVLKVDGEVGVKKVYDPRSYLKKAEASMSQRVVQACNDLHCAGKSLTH
CCHF vOTU inh – blocks the CCHF virus ovarian tumor domain protease; CCHFV vOTU protease, Pep-AMC fluorescence; inhibition, % at 11.5 µM; 370,000 compounds, 0.55% hits; AID 651958; further: 0% = vehicle wells with enzyme and 100% = no enzyme wells
Numbers without * were called inactive; i = inactive; x = not tested or not shown; + = active, no number. Unless noted, no stated cut-off is given here; in the data, active means inhibition above about 30%; inactive means the rest.

SMILES	GDH-TPI inh	BH1578 lux ind	Mtb FBA inh	CCHF vOTU inh
CCOC(=O)c1sc(NC(=O)CSc2ncn[nH]2)c(C#N)c1C	31*	-5	-1	-6
COC(=O)N/N=C/c1ccc(-c2cccc(Cl)c2)o1	31*	0	-6	13
COc1ccccc1/C=N/NC(=O)c1[nH]c(C)c(C(=O)N/N=C/c2ccccc2OC)c1C	54*	-1	-2	16
O=C(N/N=C\c1ccc(O)c([N+](=O)[O-])c1)c1ccccc1-n1cccc1	46*	-1	-12	24
Cn1ccc2c(/C=C/c3ccc(F)cc3)cc3c(c21)C1CCC3O1 (stereo not drawn)	x	x	140*	-48
CC1CCc2c(sc(NC(=O)c3ccccc3C(=O)O)c2C#N)C1 (stereo not drawn)	4	-1	0	7
COc1ccc(-c2csc(NC(=O)C(CC(=O)O)N3CCOCC3)n2)cc1 (stereo not drawn)	6	i	4	2
CCOC(=O)N1CCN(C(=O)C2CCC(=O)N(Cc3cccc(C(F)(F)F)c3)C2)CC1 (stereo not drawn)	-7	i	0	-1
COCc1cc(=O)n2[nH]c(C)c(-c3ccc(Cl)cc3)c2n1	8	i	135*	-20
Cc1ccc(NC(=O)CCNS(=O)(=O)c2ccc3c(c2)c(=O)n(C)c(=O)n3C)cc1C	3	2	1	10
CCn1c(-c2ccc[nH]c2=O)nc2ccccc21	4	i	134*	-53
O=C(N/N=C/c1ccc([N+](=O)[O-])cc1)c1cc(C2CC2)nc2ccccc12	33*	0	-5	-4
COc1ccc(-n2nnc3c(=O)n(CC(=O)N4CCCC4)cnc32)cc1	0	0	2	-2
O=C1CCCC(O)=C1C=Nc1ccc(O)cc1	35*	i	-6	15
Nc1c(C(=O)NC2CCCC2)c2nc3ccccc3nc2n1N	9	i	2	11
O=C(O)c1cc2c(s1)-c1ccccc1OC2	23	-2	+	-232
COCCCNc1oc(-c2ccccc2F)nc1C#N	5	0	+	-68
Cn1c(=O)c2cc(NC(=O)Nc3ccccc3)ccc2n1Cc1ccccc1	4	-3	142*	-113
Cc1cccc(N=c2oc3cc(O)ccc3cc2C(N)=O)c1	8	i	+	-226
O=C(CN1C(=O)NC2(CCCC2)C1=O)N1CCN(S(=O)(=O)c2ccccc2Br)CC1	-8	3	3	8
O=C(NN=C(c1ccccc1)c1ccccn1)c1ccccc1	8	i	-3	10
O=C(O)CCn1c2ccccc2c2nc3ccccc3nc21	31*	i	-1	16
COc1ccc(OC)c(/C=N/NC(=O)c2cc3c(OC)cccc3[nH]2)c1	61*	-1	6	0
Cc1ccc(C(=O)OCC(=O)Nc2ccc(N(C)C)cc2)cc1NC(=O)c1ccco1	-8	-1	-6	14
Cc1cc(C)c2cc(C(c3nnnn3C3CCCC3)N3CCOCC3)c(=O)[nH]c2c1 (stereo not drawn)	17	0	3	2
SMILES	GDH-TPI inh	BH1578 lux ind	Mtb FBA inh	CCHF vOTU inh
O=C(CN1C(=O)S/C(=C\c2ccccc2Cl)C1=O)NCCCn1ccnc1	35*	0	3	-10
CCN(CC)C(=O)c1sc2[nH]c(=S)n(-c3ccccc3)c(=O)c2c1C	33*	-1	1	19
CC1OC(Oc2ccc3ccc(=O)oc3c2-c2c(O)ccc3cc(Oc4ccc5ccc(=O)oc5c4)c(=O)oc23)C(O)C(O)C1O (stereo not drawn)	45*	i	3	2
CN(C)c1cccc(C(=O)NCCCSc2ccccc2)c1	6	i	10	-7
O=C(O)COc1ccc2c3c(c(=O)oc2c1)CCCC3	6	0	0	-3
Cc1c(CC(=O)O)c(=O)oc2c(C)c(OCc3nn[nH]n3)ccc12	30	0	147*	-52
Cc1ccc(C2(C)NC(=O)N(CC(=O)NC(C)c3ccccc3)C2=O)cc1 (stereo not drawn)	-4	0	0	13
Cn1ccc2c(-c3cccc(C=O)c3)cc3c(c21)C1CCC3O1 (stereo not drawn)	x	x	3	9
CCc1cc(=O)oc2cc(OCC(=O)NC3CC(C)(C)NC(C)(C)C3)ccc12	13	0	22	1
CSc1nc2ccccc2nc1N(C)S(=O)(=O)c1ccc(C)cc1	14	i	4	9
Nc1nc(-c2cc(O)ccc2[N+](=O)[O-])cc(-c2ccccc2)c1[N+](=O)[O-]	33*	i	3	18
CNc1cncc(-c2cccc(NS(C)(=O)=O)c2)n1	19	i	168*	-214
COc1cc2ccc(C(C)=NNC(N)=S)cc2cc1OC	42*	i	-1	-4
COc1ccc(OC)c(CN2C(=O)c3ccccc3C2c2nnnn2Cc2ccccc2)c1 (stereo not drawn)	x	x	x	9
O=C1NC(=Nc2ccccc2)S/C1=C\c1ccccc1	33*	i	0	7
CCN(CC)CCN(Cc1cc2cc3c(cc2[nH]c1=O)OCCO3)C(=S)NCCOC	25	-6	23	-7
COc1ccc(NC(=S)N2CCN(S(=O)(=O)c3ccc(OC)cc3)CC2)cc1	4	1	3	-17
Cc1sc(NC(=O)c2ccco2)c(C(c2cccnc2)N2CCCC2)c1C (stereo not drawn)	31*	i	1	12
O=C(NCc1cccnc1)c1cc(C2CCCCN2C(=O)c2ccc3ccccc3c2)on1 (stereo not drawn)	1	0	4	1
COc1ccc(NC(=O)N(C)[C@H]2C[C@H]3c4[nH]c5ccccc5c4CCN3C(=O)[C@H]2[C@H](C)O)cc1	9	0	26	-138
CC(=O)c1cc2c(cc1NS(=O)(=O)c1cccc(C(=O)O)c1)OCO2	5	-4	3	10
COc1cc(OCc2ccccc2)c(CC(=O)O)c([N+](=O)[O-])c1	11	-6	2	8
O=C(O)C1C2CC3CC(C2)CC1(n1ncc(N2CCC4(CC2)OCCO4)c(Cl)c1=O)C3 (stereo not drawn)	9	3	0	5
Cc1nn(-c2ccccc2)nc1C(N)=O	-7	0	13	1
COc1cc(/C=N/NC(=O)c2cccc(C(=O)N/N=C/c3ccc(O)c(OC)c3)n2)ccc1O	44*	-8	2	11
COc1ccc(-c2cnnc(N/N=C/c3ccc(OC)c(OC)c3)n2)cc1	54*	-1	-2	4
OC(c1cccnc1)c1nc(/C=C/c2ccc(C(F)(F)F)cc2)cs1 (stereo not drawn)	-4	0	-2	10
COc1cc(C(=O)NCc2nnc(SCC(=O)N3CCCCC3)o2)cc(OC)c1OC	-4	0	2	8
Cc1ccc2cc3cc(C(=O)NCCN4CCOCC4)oc3nc2c1	48*	i	91*	-74
